Sampled rows, rich in hits. Any-hit rate of the full collection: about 3.3%.
FAK blocker – inhibitors of human focal adhesion kinase; AID 727; Q05397; biochemical FAK kinase activity assay; inhibition, %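 (tested at 7 µM)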; 97,000 tested, 0.84% active; in the data active = inhibition above about 19%;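 note: 0% = DMSO and 100% = reference compound high control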
ERa SRC1 inh – ER-alpha (human) coactivator binding inhibition | P03372 | TR-FRET ER-alpha LBD / SRC-1 peptide, estradiol-bound | inhibition, % at 25.6 µM | 86,000 tested, 1.7% active | AID 629; in the data active = inhibition above about 50%;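 note: 0% = receptor plus peptide control and 100% = peptide only without receptor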
Target sequence (P03372 whole entry, looked up, the tested form may be a part): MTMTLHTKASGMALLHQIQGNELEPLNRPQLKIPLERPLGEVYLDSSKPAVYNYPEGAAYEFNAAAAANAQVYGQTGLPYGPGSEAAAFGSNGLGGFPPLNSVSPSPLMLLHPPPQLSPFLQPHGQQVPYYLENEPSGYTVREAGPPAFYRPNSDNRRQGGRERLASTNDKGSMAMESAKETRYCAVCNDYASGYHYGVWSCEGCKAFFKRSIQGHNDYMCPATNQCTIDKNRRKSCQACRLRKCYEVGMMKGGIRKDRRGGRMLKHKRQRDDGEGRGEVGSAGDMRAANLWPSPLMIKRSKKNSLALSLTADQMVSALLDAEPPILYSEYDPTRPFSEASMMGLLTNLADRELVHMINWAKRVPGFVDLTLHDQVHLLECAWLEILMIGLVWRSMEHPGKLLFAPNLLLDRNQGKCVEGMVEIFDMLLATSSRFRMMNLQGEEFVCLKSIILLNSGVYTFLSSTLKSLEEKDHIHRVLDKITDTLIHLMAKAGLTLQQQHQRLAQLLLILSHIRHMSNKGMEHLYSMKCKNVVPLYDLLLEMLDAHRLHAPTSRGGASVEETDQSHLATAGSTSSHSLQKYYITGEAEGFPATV
Smad3 FoxH1 inh – inhibitors of human Smad3 transcription factor binding; 88,000 tested, 0.29% active; P84022; inhibition, % at 25 µM; AID 630; TR-FRET Smad3/Dy647-FoxH1 peptide binding, europium anti-His;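 active = compounds that reduce the energy-transfer binding signal between the protein and its labelled peptide by more than half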;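 note: 0% = Smad3 plus labelled peptide maximal FRET and 100% = peptide-only background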
ERb coact inh – ER-beta (human) coactivator binding inhibition | Q92731 | TR-FRET ER-beta LBD / SRC1-Cy5 peptide binding; receptor agonist-loaded with 1 µM estradiol | inhibition, % at 25.6 µM | 86,000 tested, 1.3% active;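 active = compounds whose percent inhibition of the receptor-coactivator binding signal exceeds about 50% in the single-dose screen, limit read from the data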;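 note: 0% = receptor plus peptide wells without compound and 100% = peptide-only wells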
ERa coact pot – enhances coactivator binding to human estrogen receptor alpha; P03372; TR-FRET ERalpha-LBD/SRC-Cy5 coactivator binding, 2 h; 100 = basal binding, no effect; coactivator binding (% of control), % at 25.6 µM; 86,000 tested, 1.3% active; in the data active = activity above about 200%;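 note: binding measured in presence of low estradiol as agonist stimulus; 0% = peptide alone without receptor and 100% = receptor with peptide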
* = called active by the depositor; x = not tested or not shown; + = active, no number; [ ] = another dose, or the depositor's remark.

SMILES | FAK blocker | ERa SRC1 inh | Smad3 FoxH1 inh | ERb coact inh | ERa coact pot
CN(C)c1ccc(/C=C/C=C2/SC(=S)N(c3ccccc3)C2=O)cc1 | -8.2 | x | x | x | x
CCOc1ccc(-c2nn3c(-c4ccc(OC)cc4)nnc3s2)cc1 | x | -82.5 | -21.1 | -11.5 | 677.3*[fluorescence artefact?]
N#CC(C(=O)Nc1ccccc1)=C1CCCCC1 | x | -0.6 | -4.1 | 74.1* | 89.8
CCCCNC(=O)c1sc2ncnc(N3CCc4ccccc4C3)c2c1C | 13.6 | -3.5 | 12.3 | 2.7 | 131.7
COc1cc(NS(=O)(=O)c2ccc(N/C=C(\C#N)c3nc4cc(Cl)ccc4o3)cc2)nc(OC)n1 | 3.5 | x | x | x | x
S=C(Nc1ccc2c(c1)Cc1ccccc1-2)Nc1ccc2c(c1)Cc1ccccc1-2 | x | x | -168.5 | x | x
COc1cc(-c2nn3c(-c4ccccc4)nnc3s2)cc(OC)c1OC | -3.4 | 4.7 | 6.4 | -2.9 | 106.8
O=C(CCC(=O)Nc1nnc(C2CCCCC2)s1)NCc1cccs1 | 5.5 | -1.0 | 5.6 | -7.5 | 104.0
CCC1CCCCN1C(=O)Cn1c(=O)oc2ccccc21 (stereo not given) | 1.5 | -7.9 | 7.2 | -6.8 | 112.7
N#Cc1cc2c(nc1SCc1ccccc1)CCC2 | 2.5 | 55.3*[fluorescence artefact?] | 52.5*[fluorescence artefact?] | 59.4*[fluorescence artefact?] | 283.4*[fluorescence artefact?]
c1cc(CSSCc2ccncc2)ccn1 | x | x | 39.4 | x | x
O=C(Nc1ccc2c(c1)OCO2)c1nn(-c2ccccc2)c(=O)c2ccccc12 | -2.2 | -11.2 | 2.8 | -7.3 | 96.2
O=C(Nc1ccc(Cl)cn1)c1cc2ccccc2o1 | 0.8 | -1.2 | 3.1 | 3.9 | 102.3
CCOC(=O)CC1=C(C(=O)OCC)C(c2ccc(C)o2)C(C#N)=C(N)O1 (stereo not given) | 1.6 | -3.2 | -5.4 | -3.4 | 127.4
Cc1cc2ccccc2n1CCNC(=O)Cc1cccc2ccccc12 | 1.2 | -0.3 | 4.4 | 5.3 | 211.7*
Cc1cc(C)cc(NC(=O)Cn2c(=O)oc3cc(S(=O)(=O)N4CCC(C)CC4)ccc32)c1 | 3.9 | 88.6*[fluorescence artefact?] | -7.4 | 53.7*[fluorescence artefact?] | 25.9
CCc1ccc2nc(SCC(=O)N3CC(=O)Nc4ccccc43)c(C#N)cc2c1 | 0.3 | 4.7 | 21.6 | -13.3 | 359.8*
Cc1ccc(-c2nc3cc(NC(=O)C(C)C)ccc3o2)cc1 | 2.6 | 10.9 | -8.4 | 15.1 | 142.6
C[C@@](N)(Cc1c[nH]c2ccccc12)C(=O)O | x | x | 1.9 | x | x
Cc1ccc(-c2nnc3ccc(SCC(=O)N4CCc5ccccc54)nn23)cc1 | 1.4 | 3.7 | -79.7 | 15.6 | 237.8*[fluorescence artefact?]
CC(=O)c1c(C)[nH]c(C(=O)OCC(=O)N2CCc3ccccc32)c1C | 0.2 | 12.3 | 9.5 | 16.2 | 229.0*
Cc1ccc(NC(=O)c2sc3nc4c(c(-c5ccco5)c3c2N)CCC4)cc1 | 1.0 | 59.1* | -0.3 | 42.5 | 72.3
CCC(=O)NCCn1c(C)cc2ccccc21 | -6.6 | -4.9 | -1.1 | -1.8 | 79.9
COc1ccc(CCNC(=O)Cc2ccc(OCc3ccccc3)c(OC)c2[N+](=O)[O-])cc1OCc1ccccc1 | 1.1 | x | x | x | x
O=C(c1ccco1)N1CCN(C(=O)c2cc(-c3ccccn3)nc3ccc(Cl)cc23)CC1 | 3.0 | 63.6*[fluorescence artefact?] | -0.5 | 54.2*[fluorescence artefact?] | 43.8
SMILES | FAK blocker | ERa SRC1 inh | Smad3 FoxH1 inh | ERb coact inh | ERa coact pot
Cc1noc(C)c1S(=O)(=O)N(CC(=O)O)c1ccc2c(c1)OCO2 | -2.4 | 40.9 | -0.8 | 53.7* | 60.4
Nc1c(C(=O)c2ccc(Br)s2)oc2ccccc12 | 6.7 | -4.1 | 15.9 | 7.1 | 107.6
CCc1ccc2nc(SCC(=O)N3CCCCC3)c(C#N)cc2c1 | 9.0 | -7.6 | 1.7 | -7.0 | 95.3
CCN1CCN(c2ccc(NC(=O)c3cccc4ncccc34)cc2)CC1 | 11.9 | 50.0*[fluorescence artefact?] | 5.7 | 63.1*[fluorescence artefact?] | 25.3
O=C1C(=O)c2ccc(-c3ccccc3)cc2-c2ccccc21 | 55.6* | 24.2 | 65.8*[fluorescence artefact?] | -2.3 | 90.2
Cc1nn(-c2ccccc2)c(C)c1NC(=O)c1cccs1 | 0.5 | -2.6 | -1.0 | -10.1 | 93.4
CN(C)c1ccc(/C=C2/C(=O)N(c3ccc([N+](=O)[O-])cc3)N=C2N2CCOCC2)cc1 | 11.8 | x | x | x | x
CCOc1cccc(-c2nnc3sc(-c4cc(OC)c(OC)c(OC)c4)nn23)c1 | x | 73.2* | -29.9 | 46.4 | 161.4
Cc1cc(C)c2cc(C#N)c(N3CCCN(S(=O)(=O)c4ccccc4)CC3)nc2c1 | -1.9 | 23.8 | 4.5 | 27.1 | 261.6*[fluorescence artefact?]
CCC(C)NC(=O)C1CCCN(C(=O)Nc2ccc(F)cc2)C1 (stereo not given) | x | -9.4 | -8.0 | -12.5 | 294.6*
O=C(Nc1cc(N2CCOCC2)ncn1)Nc1cccc2ccccc12 | 4.5 | -24.8 | -6.8 | -17.4 | 116.0
COc1ccc(N2C(=O)CCC2=O)cc1 | -12.3 | 52.3*[fluorescence artefact?] | -7.1 | 42.8 | 44.8
C[C@H](CCC(=O)NN)[C@@H]1CC[C@@H]2[C@H]3CC[C@H]4C[C@@H](O)CC[C@]4(C)[C@@H]3CC[C@]21C | x | x | 6.9 | x | x
Cn1c(=O)c(C(=O)Nc2ccccn2)c(O)c2ccccc21 | 4.0 | -4.6 | 24.1 | 10.5 | 285.6*[fluorescence artefact?]
O=C1CC(c2ccc(S(=O)(=O)NCCOc3ccccc3)cc2)CN1 (stereo not given) | 0.4 | 3.0 | 3.1 | 57.0* | 123.6
CCOC(=O)c1cc(C#N)c(SCc2ccc(C#N)cc2)nc1C | -1.9 | 72.2*[fluorescence artefact?] | 64.0*[fluorescence artefact?] | 66.0*[fluorescence artefact?] | 251.9*[fluorescence artefact?]
COc1ccc(N(CC(=O)NCc2ccco2)S(C)(=O)=O)cc1 | -9.7 | -7.0 | -2.6 | 99.0*[fluorescence artefact?] | 96.3
Cc1cccc(N/C(=N\S(=O)(=O)c2ccccc2)C(F)(F)F)c1 | -3.3 | x | x | x | x
CN1CCN(c2ccc(Cl)cc2NC(=O)c2nn(-c3ccccc3)c(=O)c3ccccc23)CC1 | 0.8 | 12.7 | 0.0 | 37.0 | 242.1*[fluorescence artefact?]
C=CCNS(=O)(=O)c1ncnc2nc[nH]c12 | x | x | -8.1 | x | x
Cc1ccc2nc(N/N=C/c3cccc(C)n3)cc(C)c2c1 | x | x | 10.8 | x | x
O=C(CSc1nnnn1-c1ccc2c(c1)OCCO2)c1cccc2c1OCCO2 | -25.0 | -15.9 | -38.0 | -26.9 | 375.4*[fluorescence artefact?]
CCOC(=O)c1csc(NC(=O)CSc2nnnn2-c2cccc(OC)c2)n1 | -0.8 | 4.2 | 11.4 | -6.7 | 143.4
O=C(Nc1cnc2ccccc2c1)c1ccco1 | 2.1 | 56.5* | -6.2 | -5.2 | 117.4
Cn1c(=O)oc2ccc(C(=O)CSc3nnnn3-c3ccccc3)cc21 | 0.8 | 17.5 | -22.7 | 11.2 | 283.6*[fluorescence artefact?]
SMILES | FAK blocker | ERa SRC1 inh | Smad3 FoxH1 inh | ERb coact inh | ERa coact pot
COc1ccc(-c2c3c(nc4sc(C(=O)Nc5ccccc5)c(N)c24)CCC3)cc1 | 0.4 | 68.4*[fluorescence artefact?] | 6.0 | 24.0 | 185.2
Cn1c(=O)[nH]c(=O)c2c1nc(CN1CCN(c3ccc(F)cc3)CC1)n2CCc1ccccc1 | 0.9 | -20.7 | 15.4 | -6.2 | 399.0*[fluorescence artefact?]
COc1ccc(OCCC(=O)OCC(=O)NCc2ccco2)cc1 | x | 81.2* | 1.7 | 49.6 | 232.6*[fluorescence artefact?]
COc1cc(C)cc2c(-c3c(O)cc(O)c4c3C[C@H](C)N[C@@H]4C)cc(-c3cc(-c4c(O)cc(O)c5c4C[C@H](C)N[C@@H]5C)c4cc(C)cc(OC)c4c3O)c(O)c12 | x | x | 3.9 | x | x
Cc1ccc(OC(=O)c2cccc(C(=O)Oc3ccc(C)cc3)n2)cc1 | 3.3 | 3.1 | 7.7 | -13.5 | 109.3
COc1ccccc1-n1cnnc1SCC(=O)Nc1cc(C(C)(C)C)nn1-c1ccccc1 | 5.6 | 3.5 | -4.2 | 5.8 | 120.6

Assay outcomes (PubChem BioAssay)
